Data reported in the supplement of paper PMC12494721.
Where a name gives a salt, the structure may show the parent alone.

Tested on: Clostridium sporogenes DSM 1664
Assay: growth (OD595) fold change vs plate DMSO controls (fold change (ratio)); higher = more growth
Conditions: incubation time: 27 h, anaerobic, 37 °C
Outline: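 The measure reported is growth, taken as fold change against the median of DMSO controls on the same plate. Anaerobic mGAM cultures in 96-well plates (27 h, 37 °C) were read at 595 nm, blank-subtracted, corrected for compound background using 20 µM compound solutions in water, and multiplied by a calibration factor of 5 to give OD. Any fold change above 1.5 became NA, and 2 biological replicates were averaged.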

Structure (SMILES) | growth
CC1CC(OC(=O)C(O)c2ccccc2)CC(C)(C)C1 (configuration not stated) [Cyclandelate] (20 µM) | 0.937
COc1ccc(C(=O)CC(=O)c2ccc(C(C)(C)C)cc2)cc1 [Avobenzone] (20 µM) | 0.839
Cc1nc2ccccc2n1Cc1ccc(Cl)cc1 [Chlormidazole] (20 µM) | 0.927
Cn1nnnc1SCC1=C(C(=O)O)N2C(=O)[C@@H](NC(=O)[C@H](O)c3ccccc3)[C@H]2SC1 [Cefamandole sodium salt] (20 µM) | 0
CCN1CCC[C@H]1CNC(=O)c1c(O)c(Cl)cc(Cl)c1OC [Raclopride] (20 µM) | 1.03
O=c1oc2ccccc2c(O)c1Cc1c(O)c2ccccc2oc1=O [Dicumarol] (20 µM) | 0.886
S=C([S-])NCCNC(=S)[S-].S=C([S-])NCCNC(=S)[S-].[Mn+2].[Zn+2] (20 µM) | 0.889
CC(NCCC(c1ccccc1)c1ccccc1)c1ccccc1 (configuration not stated) [Fendiline hydrochloride] (20 µM) | 0.961
Nc1ccc(S(=O)(=O)Nc2nccs2)cc1 [Sulfathiazole] (20 µM) | 0.969
CC(=O)/N=c1/sc(S(N)(=O)=O)nn1C [Methazolamide] (20 µM) | 1.08
Oc1ccccc1O [Catechol] (20 µM) | 1.11
COc1cc(C(=O)NS(=O)(=O)c2ccccc2C)ccc1Cc1cn(C)c2ccc(NC(=O)OC3CCCC3)cc12 [Zafirlukast] (20 µM) | 0.542
COc1nc(N)nc2c1ncn2[C@@H]1O[C@H](CO)[C@@H](O)[C@@H]1O [Nelarabine] (20 µM) | 1.13
O=C(NCc1ncc(C(F)(F)F)cc1Cl)c1c(Cl)cccc1Cl (20 µM) | 1
CCc1oc2ccccc2c1C(=O)c1cc(Br)c(O)c(Br)c1 [Benzbromarone] (20 µM) | 0.813
Nc1nc(=O)[nH]cc1F [Flucytosine] (20 µM) | 1.01

Structure (SMILES) | growth
CC[N+](CC)(CC)CCOc1cccc(OCC[N+](CC)(CC)CC)c1OCC[N+](CC)(CC)CC [Gallamine triethiodide] (20 µM) | 1.09
COc1cc(C)nc(-n2nc(C)cc2OC)n1 [Epirizole] (20 µM) | 0.918
COc1ccccc1O [Guaiacol] (20 µM) | 0.997
COc1cccc2c1C(=O)c1c(O)c3c(c(O)c1C2=O)C[C@@](O)(C(=O)CO)C[C@@H]3O[C@H]1C[C@H](N)[C@@H](O)[C@H](C)O1 [Epirubicin hydrochloride] (20 µM) | 0.607
Cc1onc(-c2ccccc2)c1C(=O)N[C@@H]1C(=O)N2[C@@H]1SC(C)(C)[C@@H]2C(=O)O [Oxacillin sodium] (20 µM) | 0
CCCOc1cc(N)ccc1C(=O)OCCN(CC)CC [Propoxycaine hydrochloride] (20 µM) | 0.975
OC[C@H]1O[C@H](O[C@H]2O[C@H](CO)[C@@H](O)[C@H](O)[C@H]2O)[C@H](O)[C@@H](O)[C@@H]1O [Trehalose] (50 µM) | 0.902
CN1[C@@H]2CC[C@H]1C[C@@H](OC(c1ccccc1)c1ccccc1)C2 [Benztropine mesylate] (20 µM) | 1.11
C[C@H](CCC(=O)O)[C@H]1CC[C@H]2[C@@H]3CC[C@@H]4C[C@H](O)CC[C@]4(C)[C@H]3CC[C@]12C [Lithocholic acid] (20 µM) | 1.13
CN(C)CCC=C1c2ccccc2COc2ccccc21 [Doxepin hydrochloride] (20 µM) | 1.04
NC[C@H]1O[C@H](O[C@H]2[C@H](O)[C@@H](O[C@H]3O[C@H](CO)[C@@H](O)[C@H](N)[C@H]3O)[C@H](N)C[C@@H]2N)[C@H](N)C[C@@H]1O [Tobramycin] (20 µM) | 1.09
CC(=O)Oc1cccc2c1C(=O)c1c(OC(C)=O)cc(C(=O)O)cc1C2=O [Diacerein] (20 µM) | 0.926
CCCCc1ncc(/C=C(\Cc2cccs2)C(=O)O)n1Cc1ccc(C(=O)O)cc1 [Eprosartan mesylate] (20 µM) | 1.06
CCCc1nc2c(C)cc(-c3nc4ccccc4n3C)cc2n1Cc1ccc(-c2ccccc2C(=O)O)cc1 [Telmisartan] (20 µM) | 0.962
CNC(C)CCC=C(C)C (configuration not stated) [Isometheptene mucate] (20 µM) | 0.966
O=C1CCC(N2C(=O)c3ccccc3C2=O)C(=O)N1 (configuration not stated) [Thalidomide] (20 µM) | 1.13
